# Measured values taken from the supplement of paper PMC9135407.
# Where “and” joins values, the source holds several entries; their conditions need not be identical. Equal entries are not always repeated. Structures can show the parent of a compound that is named as a salt. About 620 (11%) of roughly 5,800 compounds showed activity. The sample as a whole holds a higher share of actives than the screen did. A number with no mark means an inactive call.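 The calls were made as follows: active = score above a cut-off or among the top three wells of a plate; in these data no inactive exceeds 0.85.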
# Test system: primary human hepatic stellate cells (donor 1)
# Assay: scaled lipid accumulation score (0 = DMSO-like, 1 = nortriptyline-like); higher = stronger HSC inactivation (lipid re-accumulation), active = hit call of the paper
# Conditions: 48 h
# Description: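 Primary lipid accumulation screen in primary human hepatic stellate cell myofibroblasts (donor 1, passage 8) in 384-well plates. 100 nL of library compound was pin-transferred into 30 µL medium in duplicate, and cells were treated for 48 h. The 'Scaled' score combines distance from plate baseline, toxicity and reproducibility penalties, and is normalised to nortriptyline (positive) and DMSO (negative) controls on each plate. A hit is defined as scaled >0.85 or among the top 3 wells per plate.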
# [1] = library stock concentration: 80 uM
# [2] = library stock concentration: 400 uM
# [3] = library stock concentration: 2 mM
# [4] = library stock concentration: 10 mM
# [5] = library stock concentration: 3.33 mM
# [6] = library stock concentration: 1 mM
smiles,measurement,setting,value
COc1ccc(-c2cc3nccn3c(Nc3ncccc3C(N)=O)n2)cc1OC,scaled lipid accumulation score,[1],0.088
same,scaled lipid accumulation score,[2],≤ -0.009
same,scaled lipid accumulation score,[3],0.133
same,scaled lipid accumulation score,[4],0.349
CCC[C@H](Nc1nc(-c2ccc(NC(=O)NCC)c(OC)c2)ncc1C)c1cccnc1 [CYT997 (Lexibulin)],scaled lipid accumulation score,[5],0.682
same,scaled lipid accumulation score,[4],0.758
C[N+](C)(C)CCO.[Cl-] [Choline chloride],scaled lipid accumulation score,[4],≤ -0.027
same,scaled lipid accumulation score,library stock concentration: 14.3 mM,≤ 0
C[N+](C)(C)CCO.[Cl-] [Choline Chloride],scaled lipid accumulation score,[5],≤ 0
same,scaled lipid accumulation score,[4],0.043
N#CC(=Cc1ccc2[nH]ccc2c1)C(N)=C(C#N)C#N,scaled lipid accumulation score,library stock concentration: 19.3 mM,0.606
COc1ccc(C2=N[C@@H](c3ccc(Cl)cc3)[C@H](c3ccc(Cl)cc3)N2C(=O)N2CCNC(=O)C2)c(OC(C)C)c1 [Nutlin-3a],scaled lipid accumulation score,[4],0.954 (active)
COc1ccc(C2=N[C@@H](c3ccc(Cl)cc3)[C@@H](c3ccc(Cl)cc3)N2C(=O)N2CCNC(=O)C2)c(OC(C)C)c1 [Nutlin-3],scaled lipid accumulation score,[5],0.168
same,scaled lipid accumulation score,[4],0.829
COc1ccc(C2=NC(c3ccc(Cl)cc3)C(c3ccc(Cl)cc3)N2C(=O)N2CCNC(=O)C2)c(OC(C)C)c1 (configuration not stated) [Nutlin-3a],scaled lipid accumulation score,[5],0.207
COc1ccc(C2=N[C@@H](c3ccc(Cl)cc3)[C@@H](c3ccc(Cl)cc3)N2C(=O)N2CCNC(=O)C2)c(OC(C)C)c1,scaled lipid accumulation score,[6],≤ 0
COc1ccc(C2=NC(c3ccc(Cl)cc3)C(c3ccc(Cl)cc3)N2C(=O)N2CCNC(=O)C2)c(OC(C)C)c1 (configuration not stated) [Nutlin-3b],scaled lipid accumulation score,[5],≤ -0.009
same,scaled lipid accumulation score,[4],≤ 0
CCCCCCCCCCCCCCCCCCOCC(O)COP(=O)([O-])OCC[N+](C)(C)C (configuration not stated),scaled lipid accumulation score,[6],≤ 0
CCCCCCCCCCCCCCCCCC(=O)OCC [Stearic Acid ethyl ester],scaled lipid accumulation score,[6],≤ 0
O=C(NCCN1CCOCC1)c1ccc(Cl)cc1 [Moclobemide],scaled lipid accumulation score,,0.059
same,scaled lipid accumulation score,[4],0.047
c1ccc2c(c1)CCCc1cc(NCCN3CCOCC3)nnc1-2,scaled lipid accumulation score,,0.038
O=C1C(Cl)=C(NCCN2CCOCC2)C(=O)c2ncccc21,scaled lipid accumulation score,[4],1.04 (active)
O=C(NCCN1CCOCC1)c1ccc(Cl)cc1 [4-Chloro-N-(2-morpholin-4-yl-ethyl)-benzamide],scaled lipid accumulation score,[4],≤ 0
O=C(NCCN1CCOCC1)c1ccc(Cl)cc1,scaled lipid accumulation score,[5],≤ 0
same,scaled lipid accumulation score,[4],≤ 0
CN1Cc2sccc2C(c2ccc(O)c(O)c2)C1 (configuration not stated),scaled lipid accumulation score,[4],0.005
CC(=O)N[C@@H](CSC/C=C(\C)CC/C=C(\C)CCC=C(C)C)C(=O)O [Acetyl (N)-s-farnesyl-l-cysteine],scaled lipid accumulation score,library stock concentration: 13.6 mM,≤ -0.021
CC(=O)N[C@@H](CSC/C=C(\C)CC/C=C(\C)CCC=C(C)C)C(=O)O [N-acetyl-S-farnesyl-L-Cysteine],scaled lipid accumulation score,[6],≤ 0
CS(=O)(=O)Nc1c(O)ccc2c1CCCC2C1=NCCN1 (configuration not stated),scaled lipid accumulation score,[4],0.027
COc1cc(C=C(C#N)C(N)=O)cc(CSc2nc3ccccc3s2)c1O [Tyrphostin AG-825],scaled lipid accumulation score,library stock concentration: 12.6 mM,0.042
c1ccc(-c2cnc(Nc3ccc(OCCN4CCCC4)cc3)s2)cc1 [Flt-3 Inhibitor III],scaled lipid accumulation score,[5],1.17 (active)
"c1cc(-c2cnn3cc(-c4ccc(OCCN5CCCCC5)cc4)cnc23)ccn1 [AMPK Inhibitor, Compound C]",scaled lipid accumulation score,[5],≤ 0
c1cc(-c2cnn3cc(-c4ccc(OCCN5CCCCC5)cc4)cnc23)ccn1 [Dorsomorphin],scaled lipid accumulation score,[1],≤ 0
same,scaled lipid accumulation score,[2],≤ 0
same,scaled lipid accumulation score,[3],0.557
same,scaled lipid accumulation score,[4],0.469
Cc1cnc(Nc2ccc(OCCN3CCCC3)cc2)nc1Nc1cccc(S(=O)(=O)NC(C)(C)C)c1,scaled lipid accumulation score,[1],0.07
same,scaled lipid accumulation score,[2],0.23
same,scaled lipid accumulation score,[3],0.765
same,scaled lipid accumulation score,[5],0.703
same,scaled lipid accumulation score,[4],0.345 and 0.579
CCCCC[C@H](O)C/C=C1/C(=O)C[C@H](O)[C@@H]1C/C=C\CCCC(=O)O [.DELTA.12-Prostaglandin D2],scaled lipid accumulation score,[6],≤ 0
CCCCC/C=C\C/C=C\CC/C=C\CCCC(=O)O [Pinolenic Acid],scaled lipid accumulation score,[6],0.009
NC(=O)N1C(=O)/C(=C(\O)c2cccs2)c2cc(Cl)ccc21 [Tenidap],scaled lipid accumulation score,[4],≤ -0.001
O=C(O)c1cc(O)c2ccc(Cl)cc2n1 [7-Chlorokynurenic acid],scaled lipid accumulation score,[4],0.023
Cc1cnc(-c2ccccc2C(C)C)nc1NCc1ccc(-n2ccnn2)cc1,scaled lipid accumulation score,[5],≤ -0.009
same,scaled lipid accumulation score,[4],≤ 0
Nc1cc(N2CCCCC2)nc(N)[n+]1OS(=O)(=O)[O-] [Minoxidil sulfate],scaled lipid accumulation score,library stock concentration: 17.3 mM,≤ -0.021
C=CCCCCCCCCC(=O)O [Undecylenic acid],scaled lipid accumulation score,library stock concentration: 10.9 mM,≤ 0
CC1CN(S(=O)(=O)c2cccc3cnccc23)CCN1 (configuration not stated),scaled lipid accumulation score,[4],0.164
O=c1[nH]ccc2c(S(=O)(=O)N3CCCNCC3)cccc12 [HA 1100 hydrochloride],scaled lipid accumulation score,[4],≤ -0.001
O=S(=O)(c1cccc2cnccc12)N1CCNCC1,scaled lipid accumulation score,[4],0.248
O=S(=O)(c1cccc2cnccc12)N1CCCNCC1 [Fasudil hydrochloride],scaled lipid accumulation score,[4],0.07
O=S(=O)(c1cccc2cnccc12)N1CCCNCC1,scaled lipid accumulation score,[4],0.257
O=S(=O)(c1cccc2cnccc12)N1CCCNCC1 [Fasudil (HA-1077) HCl],scaled lipid accumulation score,[5],≤ 0
same,scaled lipid accumulation score,[4],0.14
O=S(=O)(c1cccc2cnccc12)N1CCCNCC1 [Fasudil],scaled lipid accumulation score,library stock concentration: 6.9 mM,≤ -0.006
O=S(=O)(c1cccc2c(I)cccc12)N1CCCNCC1 [listing 1 of 2 here],scaled lipid accumulation score,[1],≤ -0.001
same,scaled lipid accumulation score,[2],≤ -0.001
same,scaled lipid accumulation score,[3],0.204
"O=S(=O)(c1cccc2c(I)cccc12)N1CCCNCC1 [ML-7, Hydrochloride]",scaled lipid accumulation score,[5],0.25
O=S(=O)(c1cccc2c(Cl)cccc12)N1CCCNCC1 [listing 1 of 2 here],scaled lipid accumulation score,[4],1.02 (active)
O=S(=O)(c1cccc2c(Cl)cccc12)N1CCCNCC1 [listing 2 of 2 here],scaled lipid accumulation score,library stock concentration: 15.4 mM,0.912 (active)
O=S(=O)(c1cccc2c(I)cccc12)N1CCCNCC1 [listing 2 of 2 here],scaled lipid accumulation score,[4],0.931 (active)
NCCNS(=O)(=O)c1cccc2c(Cl)cccc12 [A3 hydrochloride],scaled lipid accumulation score,[4],≤ 0
